We go through eight molecules from PubChem BioAssay (NCATS).

Molecules are shown by their SMILES. Inconclusive results are not listed. Calls of active or inactive are those of the source. Unless noted, calls come from the whole dose curve; as a rule, active = well fitted curve in the direction sought with a large enough effect; inconclusive = small, poorly fitted or top-dose-only effect, or another doubt; inactive = no such curve, though single readings can be large; an effect the other way counts as inactive or inconclusive.

The target in experiment [1] is Ferritin light chain (Equus caballus) (UniProt P02791). The experiment is described as follows: qHTS Validation Assay for Identification of Novel General Anesthetics (AID 2323). Note: series mostly up to about 77 µM. A digest of the protocol: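 Normalized fluorescence response, scaled between free 1-AMA and 1-AMA/apoferritin complex, fitted to a four-parameter Hill equation for concentration-effect values. Binding mix: 10 uM horse-spleen apoferritin, 50% saturated 1-AMA in PBS; read 380/535 nm after 10 min.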

Experiment [2] deals with ATP-dependent DNA helicase Q1 (Homo sapiens) (UniProt P46063). The experiment is described as follows: qHTS Validation Assay for Inhibitors of RecQ-Like Dna Helicase 1 (RECQ1) (AID 2353). The method, boiled down: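 50 nM RECQ1T1 preincubated 15 min with compound in Tris pH 8.0 buffer with MgCl2, DTT, Tween-20 and 2.5 ug/ml poly(dI-dC); started with 200 nM TAMRA/BHQ-2 forked duplex and 2 mM ATP. Unwinding read as fluorescence (525/598 nm), two reads 2 h apart.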
A general note: qHTS replaces the single test concentration by a dilution series.

Experiment [3] has as its target RecQ-like DNA helicase BLM (Homo sapiens) (UniProt P54132). The experiment is described as follows: qHTS Validation Assay for Inhibitors of Bloom's syndrome helicase (BLM) (AID 2364). A digest of the protocol: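 Forked 20-bp duplex substrate (200 nM, TAMRA/BHQ-2) plus 2 mM ATP added after 15 min compound preincubation with 50 nM enzyme, pH 8.0, poly(dI-dC) 2.5 ug/ml. Strand separation followed by fluorescence (525/598 nm) over 2 h, normalized to enzyme-free and DMSO controls.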

Experiment [4] can be described thus: Cytometric Cell-Based qHTS for Inhibitors of the mTORC1 Signaling Pathway in MEF (Tsc2-/-, p53-/-) Cells (AID 2660).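 Note: percent of cells above a phospho-rpS6 to PI ratio cutoff in each well; series mostly up to about 38 µM.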 A digest of the protocol:
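Tsc2-/-, p53-/- MEFs (empty vector) exposed to compound 24 h at 37 C, fixed, stained with Alexa-488 anti-phospho-rpS6 Ser235/236 and propidium iodide. Acumen laser scanning; phospho-S6/PI ratio thresholded against 7.5 nM rapamycin, reported as % positive cells.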

A short description of experiment [5]: High Content Imaging Cell-Based qHTS for Inhibitors of the mTORC1 Signaling Pathway in MEF (Tsc2-/-, p53-/-) Cells (AID 2666).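 Note: percent of cells scored positive for phospho-rpS6 Ser235/236 immunostaining by imaging.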 A digest of the protocol: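 Cells were plated, dosed with compound after 24 hrs, and incubated another 24 hrs at 37 degree Celsius. Fixed cells were immunostained for phospho-rpS6 Ser235/236 and counterstained, and the normalized signal was scored as % active cells against rapamycin and DMSO controls.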

Experiment [6] in a line: Validation screen for small molecules that induce DNA re-replication in MCF 10A normal breast cells (AID 463097). Note: nearly all actives have a fitted effect of over 60% in size. The method, boiled down:
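Following 48 hr compound incubation (37 C, 5% CO2), MCF 10A cells receive Hoechst for 40 min at 37 C. Nuclei are then scanned (excitation 405 nm, emission 500-530 nm) for total fluorescence intensity.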

Experiment [7] concerns the target DNA polymerase III PolC-type (Bacillus subtilis (strain 168)) (UniProt P13267). Kind of experiment: qHTS Validation Assay for the Inhibitors of DNA Replication in Gram-Positive Bacteria (AID 485295).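 Note: reconstituted holoenzyme with PolC plus beta clamp SSB and primase; PicoGreen fluorescence of double-stranded DNA made on primed circular M13 template; series mostly up to about 57 µM.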 The method, boiled down: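 Inhibition of DNA synthesis by the reconstituted PolC holoenzyme, monitored through PicoGreen staining of dsDNA formed from ssM13Gori, dNTPs and NTPs, with compound preincubation and room-temperature reaction.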

The target of experiment [8] is Tumor susceptibility gene 101 protein (Homo sapiens) (UniProt Q99816). Kind of experiment: qHTS Validation Assay for Iinhibitors of HIV-1 Budding by Blocking the Interaction of PTAP/TSG101 (AID 485342; calls by dose curve). A digest of the protocol:
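Compound wells held the Tsg101 binding domain (10 uM) and a FITC-conjugated PTAP peptide (50 nM) in buffer at pH 7.5 containing 0.15 M NaCl and 0.01% Tween 20; polarization was recorded after 20 min, r.t.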

Experiment [9] addresses Beta-2 adrenergic receptor (Homo sapiens) (UniProt P07550). Kind of experiment: qHTS validation assay of beta-arrestin-biased ligands of beta2-adrenergic receptor (AID 485366). A digest of the protocol:
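Tango cells expressing recombinant beta2-AR and beta-arrestin with tTA-driven luciferase, in DMEM with 1% FBS. Compounds were titrated up to 46 microM for 18 hr at 37 degrees C. Luminescence was read 15 min after substrate; curves were fitted and class-assigned.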

Experiment [10] has as its target ATP-dependent 6-phosphofructokinase (Trypanosoma brucei brucei) (UniProt O15648). Kind of experiment: qHTS Validation Assay to Find Inhibitors of T. brucei phosphofructokinase (AID 485368). The method, boiled down:
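Activity was read as ADP production by luminescence (ADP-Glo) after 45 min at room temperature. The enzyme was 1.25nM PFK in 0.1M TEA pH 8.0 with 0.5 mM F6P, 0.1mM ATP and 5 mM MgCl2. Compounds were titrated up to 57 uM and % activity normalized to no-enzyme and full-enzyme controls.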

In experiment [11] the target is Thioredoxin reductase 1, cytoplasmic (Rattus norvegicus) (UniProt O89049). The experiment is described as follows: qHTS Assay for Substrates of Mammalian Selenoprotein Thioredoxin Reductase 1 (TrxR1) (AID 488772).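 Note: NADPH fluorescence in the first read after selenite addition and not the 8 min delta; series mostly up to about 57 µM; a drop in NADPH fluorescence below the no-compound background marks a TrxR1 substrate.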 The method, boiled down: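 Quantitative HTS in Tris-HCl buffer at pH 7.5 with EDTA and Tween-20, using rat TrxR1, 400 uM NADPH and 400 uM selenite (final). A fall in initial NADPH fluorescence relative to background marked substrate behaviour.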

Experiment [12] shares this target. Kind of experiment: qHTS Assay for Inhibitors of Mammalian Selenoprotein Thioredoxin Reductase 1 (TrxR1) (AID 488773).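 Note: drop in NADPH fluorescence over an 8 min run after selenite addition; series mostly up to about 57 µM; nearly all actives have a fitted effect of over 40% in size.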 The following applies: Potency: inhibition. The method, boiled down: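 Steps: enzyme (90 nM) plus NADPH (400 uM final), 5 min at ~22 deg C; compound added, 15 min; selenite (400 uM final) added; fluorescence followed for 8 min. Concentration-response curves derived from the normalized delta values.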

Experiment [13] has as its target Flap endonuclease 1 (Homo sapiens) (UniProt P39748). The experiment is described as follows: qHTS Validation Assay for the Inhibitors of Human Flap endonuclease 1 (FEN1) (AID 488816). A digest of the protocol: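 Readings taken at 0 and 15 min after starting the reaction with 50 nM (final) substrate supplied the signal. Compounds had first sat with 10 nM FEN1 reagent for 15 min at room temperature. Values come from Hill-equation concentration-response fits.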

For experiment [14], the target named is M-phase phosphoprotein 8 (Homo sapiens) (UniProt Q99549). Kind of experiment: qHTS Validation Assay for Inhibitors for MPP8 Chromodomain Interactions with Methylated Histone Tails (AID 488949).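 Note: 50 nM MPP8 with 50 nM peptide preformed then compounds added for 30 min; AlphaScreen signal from MPP8 chromodomain bound to biotinylated H3K9me3 peptide; top concentration of the series differs between compounds; nearly all actives have a fitted effect of over 55% in size.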 A digest of the protocol:
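Chemiluminescent proximity assay: histidine-tag capture via nickel acceptor beads, biotin peptide via streptavidin donor beads. Protein and peptide each at 50 nM, pH 7.4, with 30 min incubations at room temperature for complex formation, compound exposure and bead binding.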

Experiment [15] is described as follows: Cytometry Cell-Based qHTS for Inhibitors of the mTORC1 Signaling Pathway in MEF cells (AID 2668). Note: potency is the fitted concentration of half-maximal effect. The method, boiled down: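 In MEFs grown in DMEM + 10% FBS, a 24 hrs compound exposure preceded imaging of phospho-rpS6 Ser235/236 by laser-scanning cytometry.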
For experiment [16], the target named is Ubiquitin carboxyl-terminal hydrolase 2 (Homo sapiens) (UniProt O75604). The experiment is described as follows: qHTS Validation Assay for Inhibitors of Ubiquitin-specific Protease USP2a Using CHOP2 as the Reporter (AID 463106). A digest of the protocol: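 10nM USP2 core + cpd, 30min RT; add 25nM Ub-CHOP2/25nM substrate; 60min RT; FI 485/531nm. Buffer Tris pH 8.0, CaCl2, BME, CHAPS. Norm. to NEM = 100% inhibition; time-zero read flags fluorescent artifacts.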

Experiment [17] is described as follows: qHTS Validation Assay to Find Inhibitors of Chronic Active B-Cell Receptor Signaling (AID 485345; active = well fitted curve in the direction sought with a large enough effect in the main read-out, with a control signal flat, not every such curve was filed as active). The method, boiled down: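 Read-out: ratio of filter-corrected green (IkappaBalpha fusion) to red (native) luciferase signal in doxycycline-induced TMD8 cells after 4 h at 37C. Titration spanned 46 uM–3 nM; Data were normalised to basal cells and 10 uM MG-132 wells.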

The nature of experiment [18]: Quantitative high throughput screen for delayed death inhibitors of the malarial parasite plastid, 96 hour incubation (AID 488745). Note: nearly all actives have a fitted effect of over 70% in size. Note: potency is the fitted concentration of half-maximal effect. A digest of the protocol: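 Infected erythrocytes were added to compound in Albumax-supplemented RPMI 1640 at 0.1% parasitemia and 2% hematocrit (final), incubated 96 h at 37 C under 5% CO2, then luciferase reagent was added and luminescence measured.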

Experiment [19] is described as follows: Quantitative high throughput screen for delayed death inhibitors of the malarial parasite plastid, 48 hour incubation (AID 488752). Note: nearly all actives have a fitted effect of over 65% in size. Note: potency is the fitted concentration of half-maximal effect. The method, boiled down: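 Readout is firefly luciferase luminescence from a reporter integrated into the parasite genome, with lower signal taken as inhibited growth. Infected red cells (0.1% parasitemia, 2% hematocrit final) are cultured with compound for one 48 h cycle at 37 C.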

The nature of experiment [20]: High Content Imaging Cell-Based qHTS for Inhibitors of the mTORC1 Signaling Pathway in MEF Cells (AID 2667). Note: potency is the fitted concentration of half-maximal effect. The method, boiled down:
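Immunofluorescence for rpS6 phosphorylation in MEFs of Tsc2-/-, p53-/- background rescued with WT Tsc2. Compound exposure lasted 24 hrs. Inhibition was scored against rapamycin-treated control wells.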

Chain of ATP-dependent 6-phosphofructokinase (Trypanosoma brucei brucei) (O15648 whole entry, looked up): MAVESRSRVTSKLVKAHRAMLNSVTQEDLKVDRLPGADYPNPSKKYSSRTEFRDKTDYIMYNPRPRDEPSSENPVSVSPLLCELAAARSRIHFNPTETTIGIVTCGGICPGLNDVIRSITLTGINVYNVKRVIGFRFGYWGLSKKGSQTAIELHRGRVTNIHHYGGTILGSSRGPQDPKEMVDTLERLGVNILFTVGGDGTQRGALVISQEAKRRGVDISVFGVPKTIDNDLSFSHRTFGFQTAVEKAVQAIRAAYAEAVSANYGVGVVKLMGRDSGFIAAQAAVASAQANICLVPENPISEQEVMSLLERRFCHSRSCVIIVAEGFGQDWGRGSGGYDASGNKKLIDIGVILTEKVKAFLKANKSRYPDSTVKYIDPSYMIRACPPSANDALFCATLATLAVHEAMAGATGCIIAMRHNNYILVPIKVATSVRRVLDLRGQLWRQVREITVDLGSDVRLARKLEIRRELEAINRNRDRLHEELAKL
Chain of Beta-2 adrenergic receptor (Homo sapiens) (P07550 whole entry, looked up): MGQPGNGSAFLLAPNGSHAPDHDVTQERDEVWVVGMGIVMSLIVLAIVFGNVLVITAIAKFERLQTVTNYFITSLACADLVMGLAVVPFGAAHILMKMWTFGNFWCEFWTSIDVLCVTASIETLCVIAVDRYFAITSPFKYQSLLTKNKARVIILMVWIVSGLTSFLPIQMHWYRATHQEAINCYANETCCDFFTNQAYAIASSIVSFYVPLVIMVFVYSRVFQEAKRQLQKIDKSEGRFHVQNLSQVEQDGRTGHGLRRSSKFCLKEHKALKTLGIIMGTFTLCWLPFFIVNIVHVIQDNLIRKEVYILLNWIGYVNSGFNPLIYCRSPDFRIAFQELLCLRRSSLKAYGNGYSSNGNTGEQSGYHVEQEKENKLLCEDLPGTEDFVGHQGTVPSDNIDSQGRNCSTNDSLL
Chain of Thioredoxin reductase 1, cytoplasmic (Rattus norvegicus) (O89049 whole entry, looked up): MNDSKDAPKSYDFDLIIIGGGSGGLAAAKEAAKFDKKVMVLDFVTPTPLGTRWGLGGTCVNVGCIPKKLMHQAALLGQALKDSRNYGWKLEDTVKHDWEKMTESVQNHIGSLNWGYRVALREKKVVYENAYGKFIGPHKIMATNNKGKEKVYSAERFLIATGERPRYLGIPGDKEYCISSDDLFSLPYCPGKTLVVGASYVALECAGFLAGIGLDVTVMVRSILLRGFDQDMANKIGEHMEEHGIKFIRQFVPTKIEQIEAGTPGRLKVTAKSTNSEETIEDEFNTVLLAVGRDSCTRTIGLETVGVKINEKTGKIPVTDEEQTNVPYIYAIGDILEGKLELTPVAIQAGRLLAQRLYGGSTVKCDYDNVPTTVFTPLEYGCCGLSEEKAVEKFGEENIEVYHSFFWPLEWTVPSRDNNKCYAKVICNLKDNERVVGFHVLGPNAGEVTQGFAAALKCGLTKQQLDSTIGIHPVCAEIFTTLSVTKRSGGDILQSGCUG
Chain of ATP-dependent DNA helicase Q1 (Homo sapiens) (P46063 whole entry, looked up): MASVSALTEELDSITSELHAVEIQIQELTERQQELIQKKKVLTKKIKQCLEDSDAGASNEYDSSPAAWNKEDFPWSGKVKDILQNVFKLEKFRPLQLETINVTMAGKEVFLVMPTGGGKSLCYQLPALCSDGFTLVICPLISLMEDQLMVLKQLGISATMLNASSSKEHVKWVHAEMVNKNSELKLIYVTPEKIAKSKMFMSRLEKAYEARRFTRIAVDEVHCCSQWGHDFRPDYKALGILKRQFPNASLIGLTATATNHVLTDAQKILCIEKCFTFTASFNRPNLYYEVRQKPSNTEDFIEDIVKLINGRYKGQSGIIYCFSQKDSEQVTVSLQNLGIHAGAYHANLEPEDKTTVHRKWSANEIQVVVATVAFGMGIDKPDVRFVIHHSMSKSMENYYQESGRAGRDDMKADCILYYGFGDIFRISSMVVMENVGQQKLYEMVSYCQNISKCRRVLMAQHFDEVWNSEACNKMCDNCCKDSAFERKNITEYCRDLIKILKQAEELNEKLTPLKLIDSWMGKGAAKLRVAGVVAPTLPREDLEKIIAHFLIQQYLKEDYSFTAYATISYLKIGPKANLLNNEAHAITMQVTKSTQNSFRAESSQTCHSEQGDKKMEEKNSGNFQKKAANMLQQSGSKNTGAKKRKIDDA
Chain of Flap endonuclease 1 (Homo sapiens) (P39748 whole entry, looked up): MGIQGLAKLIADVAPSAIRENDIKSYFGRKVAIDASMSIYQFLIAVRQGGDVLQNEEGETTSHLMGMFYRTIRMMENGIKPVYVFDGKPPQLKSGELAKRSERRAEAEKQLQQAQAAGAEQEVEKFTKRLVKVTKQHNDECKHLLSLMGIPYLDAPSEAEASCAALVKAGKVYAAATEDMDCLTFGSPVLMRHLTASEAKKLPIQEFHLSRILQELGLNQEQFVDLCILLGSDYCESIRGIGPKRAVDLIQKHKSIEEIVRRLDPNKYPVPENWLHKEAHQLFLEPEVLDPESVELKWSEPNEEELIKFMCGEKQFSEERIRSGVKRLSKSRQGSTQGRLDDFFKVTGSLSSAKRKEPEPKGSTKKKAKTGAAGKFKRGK
Chain of M-phase phosphoprotein 8 (Homo sapiens) (Q99549 whole entry, looked up): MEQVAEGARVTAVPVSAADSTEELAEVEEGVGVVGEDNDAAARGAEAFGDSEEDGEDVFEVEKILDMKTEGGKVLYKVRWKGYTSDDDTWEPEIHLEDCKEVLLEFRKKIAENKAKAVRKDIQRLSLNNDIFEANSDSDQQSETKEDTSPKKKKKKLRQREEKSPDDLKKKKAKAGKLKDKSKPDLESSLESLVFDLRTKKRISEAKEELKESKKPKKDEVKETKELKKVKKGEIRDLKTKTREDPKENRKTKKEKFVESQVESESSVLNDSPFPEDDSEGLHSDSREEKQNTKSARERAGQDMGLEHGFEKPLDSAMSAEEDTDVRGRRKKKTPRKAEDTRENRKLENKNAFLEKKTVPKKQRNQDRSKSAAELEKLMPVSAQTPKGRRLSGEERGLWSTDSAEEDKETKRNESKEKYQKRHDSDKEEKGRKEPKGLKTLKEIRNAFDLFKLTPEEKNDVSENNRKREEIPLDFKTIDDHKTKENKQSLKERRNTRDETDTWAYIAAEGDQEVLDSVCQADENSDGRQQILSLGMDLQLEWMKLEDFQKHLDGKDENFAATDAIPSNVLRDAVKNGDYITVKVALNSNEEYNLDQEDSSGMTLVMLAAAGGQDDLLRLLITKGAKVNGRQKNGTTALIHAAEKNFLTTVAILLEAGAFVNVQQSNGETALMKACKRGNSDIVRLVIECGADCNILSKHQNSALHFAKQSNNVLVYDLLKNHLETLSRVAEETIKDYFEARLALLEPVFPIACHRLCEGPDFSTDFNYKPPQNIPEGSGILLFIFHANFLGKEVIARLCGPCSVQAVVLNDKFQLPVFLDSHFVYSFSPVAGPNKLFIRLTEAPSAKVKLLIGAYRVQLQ
Chain of DNA polymerase III PolC-type (Bacillus subtilis (strain 168)) (P13267 whole entry, looked up): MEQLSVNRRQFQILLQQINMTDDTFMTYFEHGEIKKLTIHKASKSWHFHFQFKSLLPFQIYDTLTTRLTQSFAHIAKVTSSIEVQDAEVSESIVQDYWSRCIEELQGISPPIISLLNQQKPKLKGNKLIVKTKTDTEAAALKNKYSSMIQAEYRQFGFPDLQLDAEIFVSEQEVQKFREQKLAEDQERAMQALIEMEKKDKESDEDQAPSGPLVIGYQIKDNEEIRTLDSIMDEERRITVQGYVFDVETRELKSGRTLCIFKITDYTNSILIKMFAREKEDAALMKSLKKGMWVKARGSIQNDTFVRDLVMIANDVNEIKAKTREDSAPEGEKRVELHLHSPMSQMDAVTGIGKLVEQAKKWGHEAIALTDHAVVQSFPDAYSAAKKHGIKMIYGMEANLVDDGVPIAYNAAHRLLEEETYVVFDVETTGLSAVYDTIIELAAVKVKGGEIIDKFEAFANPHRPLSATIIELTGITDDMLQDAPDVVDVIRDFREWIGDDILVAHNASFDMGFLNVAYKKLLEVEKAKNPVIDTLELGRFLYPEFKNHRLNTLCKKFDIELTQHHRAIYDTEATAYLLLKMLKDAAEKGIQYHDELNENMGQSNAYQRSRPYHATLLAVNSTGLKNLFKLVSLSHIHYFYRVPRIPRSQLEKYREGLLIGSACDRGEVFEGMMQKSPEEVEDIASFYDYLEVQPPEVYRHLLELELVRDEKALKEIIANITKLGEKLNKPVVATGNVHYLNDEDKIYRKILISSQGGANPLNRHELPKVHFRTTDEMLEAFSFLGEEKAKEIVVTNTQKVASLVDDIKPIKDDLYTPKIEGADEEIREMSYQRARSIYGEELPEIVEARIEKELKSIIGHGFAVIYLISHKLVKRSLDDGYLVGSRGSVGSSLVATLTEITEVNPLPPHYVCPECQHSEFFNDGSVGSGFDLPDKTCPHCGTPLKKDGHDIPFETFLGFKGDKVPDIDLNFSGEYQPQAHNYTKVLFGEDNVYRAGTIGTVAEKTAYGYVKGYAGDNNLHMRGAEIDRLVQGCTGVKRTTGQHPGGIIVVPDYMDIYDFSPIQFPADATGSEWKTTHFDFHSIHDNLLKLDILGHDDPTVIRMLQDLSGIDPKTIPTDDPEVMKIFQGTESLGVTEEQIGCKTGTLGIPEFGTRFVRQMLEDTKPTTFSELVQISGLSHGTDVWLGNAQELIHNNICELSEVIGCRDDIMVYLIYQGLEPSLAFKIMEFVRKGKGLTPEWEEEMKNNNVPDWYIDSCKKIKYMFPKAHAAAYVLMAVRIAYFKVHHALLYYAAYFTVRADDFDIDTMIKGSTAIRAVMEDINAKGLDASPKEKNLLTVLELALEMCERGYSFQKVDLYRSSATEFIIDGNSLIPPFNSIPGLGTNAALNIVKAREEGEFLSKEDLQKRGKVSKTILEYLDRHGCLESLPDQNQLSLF
Chain of Ferritin light chain (Equus caballus) (P02791 2-175 limits assumed): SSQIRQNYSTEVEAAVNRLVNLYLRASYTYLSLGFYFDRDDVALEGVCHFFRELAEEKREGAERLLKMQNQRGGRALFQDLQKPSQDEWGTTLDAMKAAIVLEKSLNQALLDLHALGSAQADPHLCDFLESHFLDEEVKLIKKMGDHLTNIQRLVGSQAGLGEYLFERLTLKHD

With `CN(C)CCC=C1c2ccccc2C=Cc2ccccc21`, the Potency entry in experiment [1], in experiment [2], in experiment [3], in experiment [5], in experiment [6] and in experiment [7] was “inactive” each time. For the same molecule, the Potency result in experiment [10], in experiment [12], in [13] and in experiment [14] was “inactive” in each case. Further, the molecule was called inactive in [4], in [8], in experiment [9] and in experiment [11].

As to `CC(C)NCC(O)c1ccc(O)c(O)c1` (stereo unspecified), the Potency result in [1], in experiment [2], in [3], in experiment [5], in [6] and in experiment [16] was “inactive” throughout. Besides, the Potency entry in experiment [7], in [17], in experiment [18], in experiment [19], in experiment [13] and in experiment [14] was “inactive” each time. Besides, the molecule was classed as inactive in experiment [4], in experiment [8] and in [11]. For the same molecule, the Potency in experiment [15] is 13.1 µM (active).

In the case of `O=c1[nH]cc(F)c(=O)[nH]1`, the Potency result in experiment [1], in experiment [2], in experiment [3], in experiment [5], in experiment [20] and in experiment [6] was “inactive” each time. In addition, the Potency entry in experiment [7], in [17], in [12] and in [14] was “inactive” each time. Further, the outcome in [4], in [8], in experiment [9] and in experiment [11] was inactive.

For `O=C(CCCN1CCC(O)(c2ccc(Cl)cc2)CC1)c1ccc(F)cc1`, the Potency result in experiment [1], in [2], in [3], in [5], in [6] and in experiment [16] was “inactive” each time. The Potency result in experiment [7] and in experiment [17] was “inactive” each time. The molecule was classed as inactive in experiment [4], in experiment [8], in experiment [9] and in experiment [11]. Also, the Potency in experiment [20] was 23.3 µM (active); in experiment [18] it was 7.38 µM (active); in experiment [19] it was 10.4 µM (active).

Take `NC(=O)OCC(COC(N)=O)c1ccccc1`: the Potency entry in experiment [1], in [2], in experiment [3], in experiment [5], in [20] and in experiment [15] was “inactive” throughout. Besides, the Potency result in [6], in [16], in [7], in [17], in experiment [10] and in experiment [18] was “inactive” in each case. Besides, the Potency entry in experiment [19], in experiment [12], in experiment [13] and in experiment [14] was “inactive” throughout. Besides, the molecule was called inactive in experiment [4], in experiment [8], in experiment [9] and in experiment [11].

For the molecule `COc1ccccc1N1CCN(CC(O)COc2cccc3ccccc23)CC1` (stereo unspecified), the Potency entry in experiment [1], in [2], in [3], in experiment [5], in experiment [16] and in experiment [7] was “inactive” in each case. Moreover, the Potency result in experiment [10], in [18], in experiment [19], in experiment [12] and in experiment [13] was “inactive” each time. For the same molecule, the outcome in experiment [8], in experiment [9] and in [11] was inactive.

Turning to `CCC1(c2ccccc2)C(=O)NCNC1=O`, the Potency result in experiment [1], in experiment [2], in [3], in [5], in experiment [20] and in [15] was “inactive” each time. Moreover, the Potency result in experiment [6], in experiment [16], in [7], in experiment [17], in experiment [10] and in [18] was “inactive” throughout. Besides, the Potency entry in experiment [19], in experiment [12], in [13] and in experiment [14] was “inactive” throughout. The molecule was called inactive in experiment [4], in experiment [8], in experiment [9] and in experiment [11].

Regarding `NS(=O)(=O)c1cc2c(cc1Cl)NCNS2(=O)=O`, the Potency result in experiment [1], in experiment [2], in [3], in [5], in [15] and in [6] was “inactive” in each case. The Potency result in experiment [16], in [7], in experiment [17], in experiment [18], in experiment [19] and in [12] was “inactive” throughout. Besides, the Potency result in experiment [13] and in experiment [14] was “inactive” each time. Moreover, the outcome in [4], in experiment [8], in [9] and in experiment [11] was inactive.
